Reference: PubChem BioAssay (Tox21)
Unmarked numbers belong to inactive results. Records with an inconclusive call do not appear. A call without a number means that no potency is given here. Active and inactive are the calls of the source. Unless noted, calls follow the shape of the dose curve; as a rule, active = well fitted curve in the direction sought with a large enough effect in the repeat runs; inconclusive = weak or mixed curves; inactive = no such curve, though single readings can be large; an effect the other way counts as inactive or inconclusive.

Tests used:
[1] = qHTS assay to identify small molecule antagonists of the TGF-beta/Smad signaling pathway - cell viability counter screen (AID 1346824); also: nearly all actives have a fitted effect of over 50% in size
How it was run: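 SBE-bla HEK 293T cells, incubated overnight, then compound plus 0.25 ng/mL TGF-beta1 (stock added) for 5 hr at 37 C. Viability was read in the same wells by CellTiter-Glo luminescence after 30 min at room temperature.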

[2] = qHTS assay to identify small molecule agonists of the TGF-beta/Smad signaling pathway - cell viability counter screen (AID 1346829); also: top concentration of the series differs between compounds; nearly all actives have a fitted effect of over 45% in size
How it was run: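 HEK 293T SBE-bla line, 5 hr compound exposure at 37 C, multiplexed CellTiter-Glo viability read by luminescence.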

[3] = qHTS assay to identify small molecule agonists of the TGF-beta/Smad signaling pathway (AID 1346859; active = well fitted activation curve with a large enough effect in the signal ratio in the repeat runs, not every such curve was filed as active; the % refers to the signal ratio; also: series mostly up to about 77 µM)
How it was run: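 Dual-wavelength fluorescence (460/530 nm emission) quantified beta-lactamase expression under the Smad binding element in HEK 293T cells following 5 hr compound treatment at 37 C.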

[4] = target: Thyrotropin-releasing hormone receptor (Homo sapiens) (UniProt P34981); experiment: qHTS assay to identify small molecule antagonists of the thyrotropin-releasing hormone receptor (TRHR) signaling pathway (AID 1346877; active = well fitted inhibition curve with a large enough effect in the repeat runs, not every such curve was filed as active; also: series mostly up to about 51 µM)
Chain of Thyrotropin-releasing hormone receptor (Homo sapiens) (P34981 whole entry, looked up): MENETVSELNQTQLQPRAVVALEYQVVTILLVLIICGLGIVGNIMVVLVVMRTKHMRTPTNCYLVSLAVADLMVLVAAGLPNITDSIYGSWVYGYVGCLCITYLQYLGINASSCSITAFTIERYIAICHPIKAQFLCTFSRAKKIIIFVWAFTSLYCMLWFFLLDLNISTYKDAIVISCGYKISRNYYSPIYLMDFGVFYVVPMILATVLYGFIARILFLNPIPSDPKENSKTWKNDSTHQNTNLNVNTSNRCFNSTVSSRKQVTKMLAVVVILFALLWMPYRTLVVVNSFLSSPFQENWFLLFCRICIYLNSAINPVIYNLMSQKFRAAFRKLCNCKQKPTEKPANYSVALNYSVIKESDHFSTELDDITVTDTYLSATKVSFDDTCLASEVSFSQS
How it was run: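 Human TRHR in HEK293 cells; inhibition of the intracellular calcium rise triggered by 1 nM TRH was followed by fluorescence over 3 min. Compounds were run at 15 concentrations, three replicates each.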

[5] = target: Thyrotropin-releasing hormone receptor (Homo sapiens) (UniProt P34981); experiment: qHTS assay to identify small molecule agonists of the thyrotropin-releasing hormone receptor (TRHR) signaling pathway (AID 1346891; calls by dose curve;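 also: HEK293 cells expressing TRHR with calcium dye readout; series mostly up to about 58 µM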)
How it was run: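 Kinetic fluorescence (3 min, 1 s intervals) reported intracellular calcium after compound transfer onto TRHR-Hek293 cells pre-loaded with dye for 2 h at 37 °C.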

[6] = Human pregnane X receptor (PXR) small molecule agonists, qHTS cell viability counter screen (AID 1346977); also: nearly all actives have a fitted effect of over 50% in size
How it was run: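 HepG2 cells stably carrying the PXR-Luc reporter are cultured with 5% charcoal-stripped FBS and treated with compounds for 24hr. CellTiter-Fluor is added at 23hr and fluorescence is read after 1hr.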

[7] = Caspase-3/7 induction in HepG2 cells by small molecules, qHTS assay (AID 1346978); also: nearly all actives have a fitted effect of over 15% in size
How it was run: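 Wild-type HepG2 cells, 2,000/well, settled 5 hr at 37 C and 5% CO2, then compound-treated for 17 hr; caspase-3/7 activity read by luminescent Caspase-Glo 3/7 after 30 min at room temperature.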

[8] = Caspase-3/7 induction in CHO-K1 cells by small molecules, qHTS cell viability counter screen (AID 1346979); also: nearly all actives have a fitted effect of over 35% in size
How it was run: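 Seeding: 1,500 CHO-K1 cells/well. Rest: 5hr, 37C. Treatment: compounds in DMSO, 16hr. Read: CellTiter-Fluor, 1hr, fluorescence.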

[9] = Caspase-3/7 induction in CHO-K1 cells by small molecules, qHTS assay (AID 1346980); also: nearly all actives have a fitted effect of over 15% in size
How it was run: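 Wild-type CHO-K1 cells exposed to compounds for 17hr at 37 C, 5% CO2. Caspase-3/7 activity then measured by Caspase-Glo 3/7 luminescence after 30min at room temperature.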

[10] = Caspase-3/7 induction in HepG2 cells by small molecules, qHTS cell viability counter screen (AID 1346981); also: series mostly up to about 92 µM; nearly all actives have a fitted effect of over 30% in size
How it was run: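 The parent HepG2 line is plated at 2,000 cells per well and rested 5 hr before compound pinning from DMSO stocks. Following a 16-hr treatment at 37 C, a fluorogenic live-cell substrate (CellTiter-Fluor) reports viability after 1 hr.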

[11] = target: Nuclear receptor subfamily 1 group I member 2 (Homo sapiens) (UniProt O75469); experiment: Human pregnane X receptor (PXR) small molecule agonists, qHTS assay (AID 1346982); also: nearly all actives have a fitted effect of over 35% in size
Chain of Nuclear receptor subfamily 1 group I member 2 (Homo sapiens) (O75469 whole entry, looked up): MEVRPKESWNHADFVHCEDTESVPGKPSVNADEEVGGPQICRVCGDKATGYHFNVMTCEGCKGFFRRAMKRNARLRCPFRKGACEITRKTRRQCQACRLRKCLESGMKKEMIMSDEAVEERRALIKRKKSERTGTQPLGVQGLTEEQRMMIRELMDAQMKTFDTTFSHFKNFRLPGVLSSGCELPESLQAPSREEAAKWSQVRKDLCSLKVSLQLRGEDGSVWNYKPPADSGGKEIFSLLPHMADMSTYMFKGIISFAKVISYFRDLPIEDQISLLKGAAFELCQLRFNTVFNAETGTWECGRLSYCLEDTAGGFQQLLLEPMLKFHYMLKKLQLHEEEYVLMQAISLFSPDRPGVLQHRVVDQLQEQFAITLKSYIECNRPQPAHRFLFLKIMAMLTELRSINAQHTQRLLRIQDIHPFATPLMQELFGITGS
How it was run: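 After plating in 5% charcoal-stripped FBS and a 5 hr rest, PXR-Luc HepG2 cells received compounds in DMSO. Following 24 hr at 37 C, ONE-Glo was added and light output read.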

[12] = target: Cytochrome P450 2C9 (Homo sapiens) (UniProt P11712); experiment: Cytochrome P450 Family 2 Subfamily C Member 9 (CYP2C9) small molecule antagonists: luciferase reporter qHTS assay (AID 1671198); also: nearly all actives have a fitted effect of over 50% in size; also: potency is read from the fitted curve at half-maximal effect
Chain of Cytochrome P450 2C9 (Homo sapiens) (P11712 whole entry, looked up): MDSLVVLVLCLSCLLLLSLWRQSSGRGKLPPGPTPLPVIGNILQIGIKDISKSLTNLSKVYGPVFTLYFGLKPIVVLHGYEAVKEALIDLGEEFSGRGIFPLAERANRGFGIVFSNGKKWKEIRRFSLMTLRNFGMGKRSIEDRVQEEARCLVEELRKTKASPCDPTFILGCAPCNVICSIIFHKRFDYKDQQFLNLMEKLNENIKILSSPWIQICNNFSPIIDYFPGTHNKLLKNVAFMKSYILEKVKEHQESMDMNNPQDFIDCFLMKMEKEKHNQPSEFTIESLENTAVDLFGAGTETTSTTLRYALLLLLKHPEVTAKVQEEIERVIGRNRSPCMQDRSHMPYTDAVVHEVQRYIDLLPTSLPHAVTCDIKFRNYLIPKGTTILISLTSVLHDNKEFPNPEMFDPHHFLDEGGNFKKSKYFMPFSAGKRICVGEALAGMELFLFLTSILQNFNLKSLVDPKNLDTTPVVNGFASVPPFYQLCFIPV
How it was run: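 P450-Glo proluciferin substrate with CYP2C9 enzyme; 10 min RT preincubation, then NADPH regeneration 1 h at 37C; luciferin detection reagent 20 min RT, luminescence in relative luminescence units.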

[13] = target: Cytochrome P450 1A2 (Homo sapiens) (UniProt P05177); experiment: Cytochrome P450 Family 1 Subfamily A Member 2 (CYP1A2) small molecule antagonists: luciferase reporter qHTS assay (AID 1671199); also: nearly all actives have a fitted effect of over 50% in size; also: potency is read from the fitted curve at half-maximal effect
Chain of Cytochrome P450 1A2 (Homo sapiens) (P05177 whole entry, looked up): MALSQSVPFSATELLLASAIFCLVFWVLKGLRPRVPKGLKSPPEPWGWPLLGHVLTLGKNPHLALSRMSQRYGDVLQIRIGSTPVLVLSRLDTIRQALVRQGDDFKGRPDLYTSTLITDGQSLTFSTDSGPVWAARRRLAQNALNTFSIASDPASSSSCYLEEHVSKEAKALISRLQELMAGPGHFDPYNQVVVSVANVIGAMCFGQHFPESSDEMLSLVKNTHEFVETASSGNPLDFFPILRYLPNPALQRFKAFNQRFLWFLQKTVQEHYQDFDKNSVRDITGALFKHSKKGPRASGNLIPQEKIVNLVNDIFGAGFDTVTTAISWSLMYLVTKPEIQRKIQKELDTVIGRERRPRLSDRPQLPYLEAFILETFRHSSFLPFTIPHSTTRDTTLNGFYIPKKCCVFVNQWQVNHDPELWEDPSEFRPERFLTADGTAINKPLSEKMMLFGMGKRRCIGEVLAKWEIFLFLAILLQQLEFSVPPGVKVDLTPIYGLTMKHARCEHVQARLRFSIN
How it was run: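 Quantitative high-throughput format using the P450-Glo CYP1A2 system. Reaction initiated by NADPH regeneration solution, 1 h at room temperature, then stopped with detection reagent; luminescence measured 20 min later.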

[14] = target: Voltage-gated inwardly rectifying potassium channel KCNH2 (Homo sapiens) (UniProt Q12809); experiment: Human Ether-a-go-go-Related Gene (hERG) channel small molecule antagonists: fluorescence cell-based qHTS assay (AID 1671200)
Chain of Voltage-gated inwardly rectifying potassium channel KCNH2 (Homo sapiens) (Q12809 whole entry, looked up): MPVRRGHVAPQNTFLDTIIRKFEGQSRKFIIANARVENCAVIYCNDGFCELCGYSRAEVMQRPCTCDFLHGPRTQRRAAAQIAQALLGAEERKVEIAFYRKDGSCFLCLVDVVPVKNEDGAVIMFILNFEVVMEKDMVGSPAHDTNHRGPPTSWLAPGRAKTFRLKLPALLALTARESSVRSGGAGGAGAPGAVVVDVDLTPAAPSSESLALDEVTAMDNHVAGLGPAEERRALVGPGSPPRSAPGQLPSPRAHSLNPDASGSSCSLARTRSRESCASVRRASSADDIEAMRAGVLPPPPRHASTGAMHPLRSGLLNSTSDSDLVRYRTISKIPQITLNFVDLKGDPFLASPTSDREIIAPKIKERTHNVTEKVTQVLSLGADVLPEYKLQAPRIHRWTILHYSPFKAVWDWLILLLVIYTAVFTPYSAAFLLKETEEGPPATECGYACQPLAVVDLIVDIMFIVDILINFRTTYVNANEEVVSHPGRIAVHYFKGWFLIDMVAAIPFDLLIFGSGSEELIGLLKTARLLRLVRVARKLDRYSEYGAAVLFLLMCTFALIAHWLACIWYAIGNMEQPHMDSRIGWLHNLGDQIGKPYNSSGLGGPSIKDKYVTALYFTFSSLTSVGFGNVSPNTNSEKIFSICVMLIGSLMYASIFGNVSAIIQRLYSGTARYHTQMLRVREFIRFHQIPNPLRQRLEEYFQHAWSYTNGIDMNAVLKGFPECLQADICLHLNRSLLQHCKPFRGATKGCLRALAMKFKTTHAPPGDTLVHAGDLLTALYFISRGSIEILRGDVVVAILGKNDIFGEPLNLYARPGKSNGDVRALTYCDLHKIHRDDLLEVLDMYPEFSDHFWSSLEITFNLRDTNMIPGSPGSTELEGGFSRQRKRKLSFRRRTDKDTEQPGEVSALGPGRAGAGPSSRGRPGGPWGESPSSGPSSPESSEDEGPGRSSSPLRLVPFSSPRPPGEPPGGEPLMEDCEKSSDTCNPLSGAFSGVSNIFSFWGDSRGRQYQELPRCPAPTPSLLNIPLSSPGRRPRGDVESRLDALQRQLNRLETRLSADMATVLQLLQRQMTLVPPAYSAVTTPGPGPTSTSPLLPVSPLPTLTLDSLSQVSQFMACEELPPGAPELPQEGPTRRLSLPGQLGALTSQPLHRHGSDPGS
How it was run: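 First, 1000 cells per well are seeded and cultured overnight at 37 C. Next, FluxOR II dye is loaded for 1 h at room temperature, protected from light. After 10 more minutes, stimulus is added and fluorescence is read.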

[15] = target: Cytochrome P450 3A4 (Homo sapiens) (UniProt P08684); experiment: Cytochrome P450 Family 3 Subfamily A Member 4 (CYP3A4) small molecule antagonists: luciferase reporter qHTS assay (AID 1671201)
Chain of Cytochrome P450 3A4 (Homo sapiens) (P08684 whole entry, looked up): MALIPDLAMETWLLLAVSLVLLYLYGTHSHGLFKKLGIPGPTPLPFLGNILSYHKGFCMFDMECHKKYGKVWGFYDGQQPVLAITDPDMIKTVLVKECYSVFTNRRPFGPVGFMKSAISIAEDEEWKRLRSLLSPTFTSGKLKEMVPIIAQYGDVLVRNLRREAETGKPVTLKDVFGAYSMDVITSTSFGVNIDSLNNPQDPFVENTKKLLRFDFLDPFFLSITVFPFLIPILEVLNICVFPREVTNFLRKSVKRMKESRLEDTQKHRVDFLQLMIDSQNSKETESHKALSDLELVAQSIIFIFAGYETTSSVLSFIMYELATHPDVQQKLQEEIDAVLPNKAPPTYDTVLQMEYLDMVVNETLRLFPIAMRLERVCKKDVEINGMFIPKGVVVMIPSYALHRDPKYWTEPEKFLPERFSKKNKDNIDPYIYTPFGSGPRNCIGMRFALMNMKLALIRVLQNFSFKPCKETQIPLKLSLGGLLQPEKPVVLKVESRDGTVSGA
How it was run: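 Enzyme and proluciferin substrate are mixed with test chemicals for 10 min, then NADPH regeneration system drives turnover for 1 h at room temperature. A detection reagent halts the reaction; luminescence after 20 min gives relative activity.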

[16] = target: Cytochrome P450 2D6 (Homo sapiens) (UniProt P10635); experiment: Cytochrome P450 Family 2 Subfamily D Member 6 (CYP2D6) small molecule antagonists: luciferase reporter qHTS assay (AID 1671196); also: nearly all actives have a fitted effect of over 50% in size; also: potency is read from the fitted curve at half-maximal effect
Chain of Cytochrome P450 2D6 (Homo sapiens) (P10635 whole entry, looked up): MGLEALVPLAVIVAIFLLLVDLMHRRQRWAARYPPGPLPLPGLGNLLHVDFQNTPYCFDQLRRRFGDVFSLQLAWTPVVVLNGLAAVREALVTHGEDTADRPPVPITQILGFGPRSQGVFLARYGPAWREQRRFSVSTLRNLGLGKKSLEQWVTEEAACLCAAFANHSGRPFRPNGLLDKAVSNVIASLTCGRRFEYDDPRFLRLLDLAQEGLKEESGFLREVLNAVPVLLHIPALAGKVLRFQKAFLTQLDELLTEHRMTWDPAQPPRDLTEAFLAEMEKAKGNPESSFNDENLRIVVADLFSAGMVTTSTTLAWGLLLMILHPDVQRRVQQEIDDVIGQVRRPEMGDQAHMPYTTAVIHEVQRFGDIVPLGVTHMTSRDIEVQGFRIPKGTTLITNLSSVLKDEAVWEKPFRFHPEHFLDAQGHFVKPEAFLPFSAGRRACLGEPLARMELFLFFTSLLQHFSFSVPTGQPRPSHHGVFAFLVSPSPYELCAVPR
How it was run: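 Quantitative HTS of Tox21 chemicals against CYP2D6 using a luminescent proluciferin substrate. After NADPH addition, 1 h room-temperature reaction; luminescence recorded 20 min post detection reagent.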

[17] = target: Cytochrome P450 2C19 (Homo sapiens) (UniProt P33261); experiment: Cytochrome P450 Family 2 Subfamily C Member 19 (CYP2C19) small molecule antagonists: luciferase reporter qHTS assay (AID 1671197); also: nearly all actives have a fitted effect of over 65% in size; also: potency is read from the fitted curve at half-maximal effect
Chain of Cytochrome P450 2C19 (Homo sapiens) (P33261 whole entry, looked up): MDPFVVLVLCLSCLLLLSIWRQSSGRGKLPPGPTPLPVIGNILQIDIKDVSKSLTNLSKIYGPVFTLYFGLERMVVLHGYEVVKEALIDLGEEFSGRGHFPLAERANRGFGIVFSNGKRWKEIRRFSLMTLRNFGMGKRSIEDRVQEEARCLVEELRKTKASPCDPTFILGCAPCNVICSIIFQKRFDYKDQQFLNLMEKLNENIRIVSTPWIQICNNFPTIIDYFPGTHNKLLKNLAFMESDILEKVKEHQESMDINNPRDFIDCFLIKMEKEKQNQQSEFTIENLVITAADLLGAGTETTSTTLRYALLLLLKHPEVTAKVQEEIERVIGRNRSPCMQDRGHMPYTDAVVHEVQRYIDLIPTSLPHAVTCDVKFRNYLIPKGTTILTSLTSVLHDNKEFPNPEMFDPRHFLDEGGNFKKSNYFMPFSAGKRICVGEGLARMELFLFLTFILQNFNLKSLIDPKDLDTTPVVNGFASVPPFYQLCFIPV
How it was run: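 First, compounds are pinned into enzyme-substrate mix and held 10 min at room temperature. Second, NADPH regeneration solution is added and plates incubate 1 h at 37C. Third, detection reagent is added and luminescence read after 20 min.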

[18] = target: Nuclear receptor subfamily 1 group I member 2 (Rattus norvegicus) (UniProt Q9R1A7); experiment: Rat pregnane X receptor (rPXR) activation by small molecules, qHTS assay (AID 1346983); conditions: rPXR luciferase reporter cells, One-Glo luminescence, 24 h; max activation: active compounds read high; also: nearly all actives have a fitted effect of over 20% in size
Chain of Nuclear receptor subfamily 1 group I member 2 (Rattus norvegicus) (Q9R1A7 whole entry, looked up): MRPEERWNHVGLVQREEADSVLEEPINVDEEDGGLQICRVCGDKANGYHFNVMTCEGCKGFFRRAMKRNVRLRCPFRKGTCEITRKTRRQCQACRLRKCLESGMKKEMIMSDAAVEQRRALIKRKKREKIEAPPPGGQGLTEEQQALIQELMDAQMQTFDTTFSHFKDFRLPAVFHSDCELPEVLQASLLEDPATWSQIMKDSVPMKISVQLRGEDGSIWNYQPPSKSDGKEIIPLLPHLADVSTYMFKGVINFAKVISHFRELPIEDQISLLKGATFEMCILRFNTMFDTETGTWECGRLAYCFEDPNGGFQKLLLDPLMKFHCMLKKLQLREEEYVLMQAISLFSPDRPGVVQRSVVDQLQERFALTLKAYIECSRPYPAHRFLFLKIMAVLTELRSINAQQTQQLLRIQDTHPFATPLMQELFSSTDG
How it was run: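 Cell-based rPXR activation assay: rPXR cells, 2,000 per well, rested 5hr at 37 C, then exposed to compounds in DMSO for 24 hr at 37 C. Luciferase activity read by One-Glo luminescence after 30 min at room temperature.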

[19] = target: Nuclear receptor subfamily 1 group I member 2 (Homo sapiens) (UniProt O75469); experiment: CYP3A4 induction through human pregnane X receptor (PXR) by small molecules, qHTS assay (AID 1346984); also: nearly all actives have a fitted effect of over 40% in size
How it was run: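 Human PXR activation is tracked via CYP3A4 promoter-luciferase in DPX-2 (HepG2) cells. Compounds treat cells for 24hr at 37C, and luminescence is read after One-Glo.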

[20] = target: Nuclear receptor subfamily 1 group I member 2 (Homo sapiens) (UniProt O75469); experiment: Human pregnane X receptor (PXR) activation by small molecules, qHTS assay (AID 1346985); also: nearly all actives have a fitted effect of over 40% in size
How it was run: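 DPX-2 cells (HepG2 co-transfected with a PXR response element and a CYP3A4-promoter luciferase construct) were seeded at 2,000 per well, rested 5 hr at 37C, then exposed to DMSO-dissolved compounds for 24 hr. Activation was read as luciferase luminescence.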

Row | Compound | outcome [1] | outcome [2] | outcome [3] | outcome [4] | outcome [5] | Potency [6] | outcome [7] | Potency [8] | outcome [9] | Potency [10] | Potency [11] | Potency [12] | Potency [13] | Potency [14] | Potency [15] | Potency [16] | Potency [17] | max activation [18] [%] | outcome [19] | Potency [20]
1 | C=C(C)C(=O)OCCCCCCOC(=O)C(=C)C | inactive | inactive | inactive | inactive | inactive | inactive | inactive | inactive | inactive | inactive | inactive | 35.6 µM (active) | 39.9 µM (active) | inactive | inactive | – | – | – | – | –
2 | CCCCCN(CCCOC)C(=O)C(CCC(=O)O)NC(=O)c1ccc(Cl)c(Cl)c1 (stereo not drawn) | inactive | inactive | inactive | inactive | inactive | inactive | inactive | inactive | inactive | inactive | inactive | 13.8 µM (active) | 30.9 µM (active) | inactive | inactive | inactive | inactive | – | – | –
3 | COc1ccc(/C=N/NC(=O)c2ccncc2)cc1OC | inactive | inactive | inactive | inactive | inactive | inactive | inactive | inactive | inactive | inactive | inactive | 17.4 µM (active) | – | inactive | – | – | 34.7 µM (active) | -2.5 | inactive | inactive
4 | C=C(C)C(=O)OC1CC(C)CC(C)(C)C1 (stereo not drawn) | inactive | inactive | inactive | inactive | inactive | inactive | inactive | inactive | inactive | inactive | inactive | inactive | 31.7 µM (active) | inactive | inactive | inactive | – | – | – | –
5 | O=C1OC(=O)c2ccccc21 | inactive | inactive | inactive | inactive | inactive | inactive | inactive | inactive | inactive | – | inactive | inactive | inactive | inactive | inactive | – | inactive | – | – | –
6 | CCCCC(CC)CNC(=O)CC(C)OC(=O)CCC(=O)O (stereo not drawn) | inactive | inactive | inactive | inactive | inactive | inactive | inactive | inactive | inactive | inactive | inactive | – | – | inactive | – | 17.4 µM (active) | – | – | – | –
7 | c1ccccc1 | inactive | inactive | inactive | inactive | inactive | inactive | inactive | inactive | inactive | inactive | – | inactive | inactive | inactive | inactive | inactive | – | – | – | –
8 | CC(C)SCc1ccco1 | inactive | inactive | inactive | inactive | inactive | inactive | inactive | – | inactive | – | inactive | inactive | inactive | inactive | inactive | inactive | inactive | – | – | –
